Among the data in PubChem BioAssay (NCI) are growth values, retold here.

About 83,000 compounds went through this panel and 20% of them were active in at least one assay; those are over-represented in the sample as a whole.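 Growth was measured after 48 h exposure to one concentration of compound in 96-well plates. Values under 10 count as active.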 Activity calls are given as the source filed them.

In this test the test system is MOLT-4 leukemia. Briefly: NCI-60 one-dose screen, 48 h (100 = growth as untreated, 0 = no growth, -100 = all killed). The note with it: 10 µM unless noted.
On to `COc1ccc(/C=C\c2nc3ccccc3s2)cc1OP(=O)(O)O`, for which the growth was 26.3% (inactive).
The figure for `COc1ccc(-c2c[nH]c(C(=O)O)c2-c2cc(OC)c3c(c2OC)OCO3)cc1` is 102% (inactive); for `COc1ccc(C(=O)c2cc3c(N)c(C(=O)Nc4cccc(Cl)c4C)sc3nc2C)cc1` it is 8.51% (active); for `O=C(/C=C\c1ccc(OCCCCCC[P+](c2ccccc2)(c2ccccc2)c2ccccc2)cc1)c1ccc2c(c1)OCCO2` it is -20.6% (active).
The figure for `Cc1cccc(Oc2ccc(Nc3ncnc4ccc(NC(=O)CNCCO)cc34)cc2Cl)c1` is 62% (inactive); for `O=C(CSc1nc2sc3c(c2c(=O)n1Cc1ccccc1)CCCC3)N1CCN(c2ccccc2)CC1` it is 92.8% (inactive).
The figure for `Cc1cccc(Oc2ccc(Nc3ncnc4ccc(NC(=O)CN(C)C)cc34)cc2Cl)c1` is 25.9% (inactive); for `O=C1/C(=C/c2ccc(O)cc2)COc2ccc(-c3ccccc3)cc21` it is -22.5% (active); for `COc1ccc(C(=O)c2cc3c(N)c(C(=O)Nc4cccc(OC)c4)sc3nc2C)cc1` it is 15.8% (inactive).
As for `NS(=O)(=O)c1cccc(NC(=O)C(=O)C2C(=O)Nc3ccccc32)c1` (stereo not given), the growth is 100% (inactive).
